Tests used:
Assay in all cases: log2 ratio of Biotin-Ahx-Ub-VS probe labelling (fragment/DMSO); higher = less target engagement (more negative = stronger competition), active = hit call of the paper (q ≤ 0.05, log2 ratio ≤ -1)
Conditions in all cases: compound concentration: 200 uM; treatment time: 3 h
ALG13 = target: T1, ALG13 (UniProt Q9NP73)
T1 sequence (whole entry): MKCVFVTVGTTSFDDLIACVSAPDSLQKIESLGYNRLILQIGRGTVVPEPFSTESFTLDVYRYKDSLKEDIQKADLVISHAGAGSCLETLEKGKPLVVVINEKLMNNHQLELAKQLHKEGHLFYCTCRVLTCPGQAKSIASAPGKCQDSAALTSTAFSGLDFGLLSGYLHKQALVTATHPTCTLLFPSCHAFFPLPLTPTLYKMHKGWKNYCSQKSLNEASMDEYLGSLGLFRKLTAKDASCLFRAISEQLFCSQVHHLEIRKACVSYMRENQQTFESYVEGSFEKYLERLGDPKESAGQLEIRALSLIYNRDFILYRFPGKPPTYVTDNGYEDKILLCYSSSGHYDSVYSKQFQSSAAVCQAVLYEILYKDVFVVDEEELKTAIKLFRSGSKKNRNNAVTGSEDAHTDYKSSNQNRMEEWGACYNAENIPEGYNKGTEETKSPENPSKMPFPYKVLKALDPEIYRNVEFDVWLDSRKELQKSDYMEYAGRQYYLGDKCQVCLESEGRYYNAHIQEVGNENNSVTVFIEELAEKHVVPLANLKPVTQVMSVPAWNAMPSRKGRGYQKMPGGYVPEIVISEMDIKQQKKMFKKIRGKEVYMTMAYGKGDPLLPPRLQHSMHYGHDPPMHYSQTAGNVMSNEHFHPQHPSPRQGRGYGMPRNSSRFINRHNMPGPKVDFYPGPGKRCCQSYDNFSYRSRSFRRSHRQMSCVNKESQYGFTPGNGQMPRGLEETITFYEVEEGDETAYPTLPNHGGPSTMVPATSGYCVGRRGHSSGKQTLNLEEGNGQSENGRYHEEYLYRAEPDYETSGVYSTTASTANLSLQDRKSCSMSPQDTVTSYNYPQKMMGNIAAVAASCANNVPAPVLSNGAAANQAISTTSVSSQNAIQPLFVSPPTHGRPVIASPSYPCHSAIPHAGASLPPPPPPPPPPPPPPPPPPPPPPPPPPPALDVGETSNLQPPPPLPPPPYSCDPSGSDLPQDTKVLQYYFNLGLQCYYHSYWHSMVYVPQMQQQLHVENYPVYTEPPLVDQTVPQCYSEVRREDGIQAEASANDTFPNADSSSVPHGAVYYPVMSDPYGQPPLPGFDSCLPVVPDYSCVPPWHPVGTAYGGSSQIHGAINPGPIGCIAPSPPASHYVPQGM
Method in brief: (§1)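 HEK293T lysate (495 µg per sample, in Tris/CHAPS/IGEPAL buffer with protease inhibitors) was exposed in triplicate for 3 h to fragment at 200 µM or to vehicle, then to Biotin-Ahx-Ub-VS at 0.5 µM final for 1 h. Labelled DUBs were enriched on NeutrAvidin, digested with LysC and trypsin, and analysed by diaPASEF LC-MS/MS. Spectronaut label-free quantities were normalised to the global median, and values are average log2 ratios of fragment over vehicle from an unpaired t-test. Only proteins with ≥2 unique peptides were used.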

ATXN3 = ATXN3 (UniProt P54252)
Method in brief: as §1

BAP1 = target: T2, BAP1 (UniProt Q92560)
T2 sequence (whole entry): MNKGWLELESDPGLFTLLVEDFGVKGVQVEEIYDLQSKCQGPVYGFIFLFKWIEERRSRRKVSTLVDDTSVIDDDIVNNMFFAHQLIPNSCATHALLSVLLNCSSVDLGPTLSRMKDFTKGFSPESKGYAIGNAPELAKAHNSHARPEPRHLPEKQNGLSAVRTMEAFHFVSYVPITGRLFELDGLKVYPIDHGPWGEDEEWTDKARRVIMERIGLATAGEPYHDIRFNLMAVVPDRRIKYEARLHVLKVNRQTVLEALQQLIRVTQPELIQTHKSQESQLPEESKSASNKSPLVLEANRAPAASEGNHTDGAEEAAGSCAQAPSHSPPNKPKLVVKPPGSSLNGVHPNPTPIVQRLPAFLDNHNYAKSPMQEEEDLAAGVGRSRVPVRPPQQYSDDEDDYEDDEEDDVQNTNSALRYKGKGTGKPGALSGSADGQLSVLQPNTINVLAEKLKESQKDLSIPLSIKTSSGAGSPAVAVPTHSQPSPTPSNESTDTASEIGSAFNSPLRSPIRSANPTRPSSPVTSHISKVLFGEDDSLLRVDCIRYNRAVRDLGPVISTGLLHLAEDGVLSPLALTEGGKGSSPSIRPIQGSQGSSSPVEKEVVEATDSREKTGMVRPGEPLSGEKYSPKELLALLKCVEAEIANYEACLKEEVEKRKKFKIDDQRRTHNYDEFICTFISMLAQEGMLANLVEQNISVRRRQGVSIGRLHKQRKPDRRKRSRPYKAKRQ
Method in brief: as §1

EIF3F = EIF3F (UniProt O00303)
Method in brief: as §1

EIF3H = EIF3H (UniProt O15372)
Method in brief: as §1

FAM105A = target: T3, FAM105A (UniProt Q9NUU6)
T3 sequence (whole entry): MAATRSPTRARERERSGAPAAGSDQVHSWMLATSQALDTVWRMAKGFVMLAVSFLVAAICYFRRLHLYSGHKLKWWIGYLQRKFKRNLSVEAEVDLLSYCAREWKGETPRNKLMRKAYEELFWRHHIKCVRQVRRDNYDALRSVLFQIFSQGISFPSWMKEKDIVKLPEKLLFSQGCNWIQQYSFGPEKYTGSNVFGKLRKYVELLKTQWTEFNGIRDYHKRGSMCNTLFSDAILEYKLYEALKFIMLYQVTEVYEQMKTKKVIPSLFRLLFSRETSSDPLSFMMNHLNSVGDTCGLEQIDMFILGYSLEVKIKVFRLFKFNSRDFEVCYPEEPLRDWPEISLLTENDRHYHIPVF
Method in brief: as §1

OTUB1 = OTUB1 (UniProt Q96FW1)
Method in brief: as §1

OTUD4 = target: T4, OTUD4 (UniProt Q01804)
T4 sequence (whole entry): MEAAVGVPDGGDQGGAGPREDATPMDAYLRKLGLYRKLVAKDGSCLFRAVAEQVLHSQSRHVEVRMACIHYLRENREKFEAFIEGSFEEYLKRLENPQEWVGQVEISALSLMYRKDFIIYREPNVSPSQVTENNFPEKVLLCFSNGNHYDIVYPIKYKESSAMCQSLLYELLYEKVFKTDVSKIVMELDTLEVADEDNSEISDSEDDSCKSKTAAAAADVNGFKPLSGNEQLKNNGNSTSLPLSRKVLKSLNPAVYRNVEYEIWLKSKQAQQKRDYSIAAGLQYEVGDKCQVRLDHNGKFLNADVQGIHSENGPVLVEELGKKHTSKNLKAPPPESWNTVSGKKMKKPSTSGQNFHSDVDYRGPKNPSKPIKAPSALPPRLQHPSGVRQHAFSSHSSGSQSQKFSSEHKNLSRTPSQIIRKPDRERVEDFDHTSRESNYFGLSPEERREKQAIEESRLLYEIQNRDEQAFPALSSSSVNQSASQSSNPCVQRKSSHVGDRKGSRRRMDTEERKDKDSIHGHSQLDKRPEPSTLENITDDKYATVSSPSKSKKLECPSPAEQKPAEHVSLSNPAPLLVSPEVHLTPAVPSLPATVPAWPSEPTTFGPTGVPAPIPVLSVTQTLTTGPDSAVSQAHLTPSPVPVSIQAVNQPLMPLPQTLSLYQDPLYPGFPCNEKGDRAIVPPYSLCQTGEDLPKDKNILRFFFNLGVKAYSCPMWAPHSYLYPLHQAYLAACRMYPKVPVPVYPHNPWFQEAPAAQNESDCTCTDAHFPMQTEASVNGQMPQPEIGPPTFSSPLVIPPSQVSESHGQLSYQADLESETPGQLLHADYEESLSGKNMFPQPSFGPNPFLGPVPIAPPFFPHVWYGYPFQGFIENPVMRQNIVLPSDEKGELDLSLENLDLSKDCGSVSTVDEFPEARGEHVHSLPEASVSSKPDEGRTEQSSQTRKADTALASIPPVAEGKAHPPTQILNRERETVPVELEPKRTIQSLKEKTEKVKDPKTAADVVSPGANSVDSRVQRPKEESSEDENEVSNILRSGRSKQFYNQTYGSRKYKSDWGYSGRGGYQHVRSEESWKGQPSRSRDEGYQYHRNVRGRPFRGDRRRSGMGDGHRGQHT
Method in brief: as §1

OTUD5 = target: T5, OTUD5 (UniProt Q96G74)
T5 sequence (whole entry): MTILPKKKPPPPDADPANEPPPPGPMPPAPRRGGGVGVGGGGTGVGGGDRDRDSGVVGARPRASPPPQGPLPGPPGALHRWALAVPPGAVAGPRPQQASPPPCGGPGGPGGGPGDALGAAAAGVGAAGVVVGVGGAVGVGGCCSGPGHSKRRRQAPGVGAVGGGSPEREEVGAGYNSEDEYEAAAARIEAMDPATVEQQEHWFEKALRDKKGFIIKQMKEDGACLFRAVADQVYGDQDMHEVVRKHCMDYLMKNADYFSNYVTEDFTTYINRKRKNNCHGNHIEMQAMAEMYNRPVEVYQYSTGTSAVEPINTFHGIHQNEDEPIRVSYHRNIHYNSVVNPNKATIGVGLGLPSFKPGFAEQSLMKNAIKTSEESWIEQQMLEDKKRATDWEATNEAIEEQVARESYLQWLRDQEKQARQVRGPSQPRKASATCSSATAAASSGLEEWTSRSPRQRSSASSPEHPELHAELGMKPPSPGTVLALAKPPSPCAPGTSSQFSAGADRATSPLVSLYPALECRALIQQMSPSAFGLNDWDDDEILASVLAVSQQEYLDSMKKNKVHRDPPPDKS
Method in brief: as §1

Measured: log2 ratio of Biotin-Ahx-Ub-VS probe labelling

Chain of ATXN3 (P54252 whole entry): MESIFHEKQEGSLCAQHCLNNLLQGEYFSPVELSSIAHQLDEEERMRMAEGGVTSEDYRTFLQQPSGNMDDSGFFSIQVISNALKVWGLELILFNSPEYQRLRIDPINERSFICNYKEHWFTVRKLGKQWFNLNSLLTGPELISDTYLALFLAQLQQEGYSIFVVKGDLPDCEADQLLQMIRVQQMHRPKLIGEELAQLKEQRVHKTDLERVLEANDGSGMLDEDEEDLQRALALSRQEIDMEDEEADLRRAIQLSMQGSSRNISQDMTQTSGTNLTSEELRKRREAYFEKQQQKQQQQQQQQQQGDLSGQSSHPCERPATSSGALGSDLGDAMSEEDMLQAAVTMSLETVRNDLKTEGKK
Chain of EIF3F (O00303 whole entry): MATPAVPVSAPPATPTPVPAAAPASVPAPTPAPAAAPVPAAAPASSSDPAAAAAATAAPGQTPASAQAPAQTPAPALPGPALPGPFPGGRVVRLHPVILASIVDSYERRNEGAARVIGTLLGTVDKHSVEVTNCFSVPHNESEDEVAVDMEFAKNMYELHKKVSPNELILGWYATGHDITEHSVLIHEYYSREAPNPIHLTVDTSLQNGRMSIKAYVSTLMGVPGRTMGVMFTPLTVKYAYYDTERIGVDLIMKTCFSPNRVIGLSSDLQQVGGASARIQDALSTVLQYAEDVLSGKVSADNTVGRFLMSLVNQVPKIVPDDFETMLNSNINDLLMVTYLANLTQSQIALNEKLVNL
Chain of EIF3H (O15372 whole entry): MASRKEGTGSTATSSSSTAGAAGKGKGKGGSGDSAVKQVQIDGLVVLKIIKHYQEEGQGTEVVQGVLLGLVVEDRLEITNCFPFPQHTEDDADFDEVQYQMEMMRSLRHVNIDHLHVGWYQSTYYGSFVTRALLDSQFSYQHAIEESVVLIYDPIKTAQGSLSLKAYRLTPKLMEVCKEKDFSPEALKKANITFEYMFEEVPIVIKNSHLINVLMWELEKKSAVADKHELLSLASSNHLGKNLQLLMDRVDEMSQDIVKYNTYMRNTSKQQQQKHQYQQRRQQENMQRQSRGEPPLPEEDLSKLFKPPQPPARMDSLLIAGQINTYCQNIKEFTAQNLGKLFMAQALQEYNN
Chain of OTUB1 (Q96FW1 whole entry): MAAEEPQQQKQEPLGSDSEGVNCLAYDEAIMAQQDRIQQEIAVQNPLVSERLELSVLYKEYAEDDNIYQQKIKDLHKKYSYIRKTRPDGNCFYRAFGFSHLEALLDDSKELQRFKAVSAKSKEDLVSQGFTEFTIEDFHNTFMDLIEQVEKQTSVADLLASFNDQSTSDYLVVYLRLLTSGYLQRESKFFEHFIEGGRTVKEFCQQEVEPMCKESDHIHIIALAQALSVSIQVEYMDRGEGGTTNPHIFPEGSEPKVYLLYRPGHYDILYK

O=C(CCl)NC1CCOc2ccccc21 (centres undefined)
inactive: ALG13 -0.044 | ATXN3 -0.806 | EIF3F -0.349 | EIF3H 0.199 | FAM105A 0.29 | OTUB1 -0.321 | OTUD5 -0.73
active: BAP1 -2.55 | OTUD4 -2.03

Reference: the supplement of paper PMC11732987, “Enantioselective OTUD7B fragment discovery through chemoproteomics screening and high-throughput optimisation” (Communications Chemistry, 2025)
